Test results from paper PMC4552634, “A New Set of Chemical Starting Points with Plasmodium falciparum Transmission-Blocking Potential for Antimalarial Drug Discovery” (PLoS ONE, 2015).
Screen size: about 13,000 compounds; about 3,200 (25%) showed an effect of 50% or more. The list shows a part of the results.

Tested on: P. falciparum stage V gametocytes
Parameters: BacTiter-Glo ATP luminescence viability of purified stage V gametocytes in 384-well plates, per cent inhibition versus DMSO
Conditions: 48 h, 5 µM; inhibitor

Structure (SMILES) | % Inhibition
c1ccc2c(CNc3nc(NCC4CCCCC4)nc4nc[nH]c34)cccc2c1 [TCMDC-131860] | -36.72%
Nc1ccc2[nH]cc(C3CCN(CCC4CCN(C(=O)/C=C/c5ccc(Cl)c(Cl)c5)CC4)CC3)c2n1 [TCMDC-140062] | 107.7%
c1ccc2[nH]c(-c3ccc(-c4ccc(CN5CCN(c6ccncc6)CC5)cc4)s3)nc2c1 [TCMDC-136770] | -27.84%
C=CCc1cc(Cc2cnc(N)nc2N)c2ccc(C)nc2c1OC [TCMDC-137891] | -15.21%
COC(=O)c1cccc(NC(=O)NC2CCN(c3ccnc(NCc4ccc(F)cc4)n3)CC2)c1 [TCMDC-133636] | 29.63%
Cc1cc(-c2ccc(CNCc3ccsc3)cc2)ccc1S(=O)(=O)NCCN1CCCC1 [TCMDC-132292] | 94.64%
CCCN(CCC)CCOc1ccc(C(O)(C#CC(O)(c2ccc(OCCN(CCC)CCC)cc2)c2cccc(Cl)c2)c2cccc(Cl)c2)cc1 (stereo not drawn) [TCMDC-137200] | 105.4%
CC[C@H]1CN2CC[C@@H]1C[C@H]2[C@H](O)c1cc(N2CCC(N3CCCCC3)CC2)nc2ccc(OC)cc12 [TCMDC-141442] | 105.7%
CN(c1ccccc1)S(=O)(=O)c1cccc(NC(=O)c2ccc(-n3ccnc3)c([N+](=O)[O-])c2)c1 [TCMDC-125320] | 19.17%
COc1ccc2c(c1)[nH]c1c(/C=C/c3ccc([N+](=O)[O-])cc3)nccc12 [TCMDC-125486] | 8.204%
FC(F)(F)c1ccc(CNC2CCN(CC3CCCCC3)CC2)cc1 [TCMDC-141661] | -50.93%
c1cncc(Oc2ccc(Nc3ccnc4cc(-c5cccc(CN6CCCCC6)c5)ccc34)cc2)c1 [TCMDC-138491] | 61.6%
CCCCN(CCCC)CCCN(CCCN(CCCC)CCCC)c1cc(C)nc(Nc2ccc3cc(Br)ccc3c2)n1 [TCMDC-138005] | 117%
CCOc1cc(NCCCNc2ncc([N+](=O)[O-])cc2C)nc2ccccc12 [TCMDC-139265] | -18.92%
CN1CCN(c2ccc(Nc3ncc(Cl)c(Nc4cccnc4C(N)=O)n3)cc2)CC1 [TCMDC-134164] | -84.83%
O=c1c2sc(-c3ccc(Cl)cc3)cc2ncn1Cc1ccc(OCCN2CCCC2)c2ccccc12 [TCMDC-135387] | 24.51%
c1ccc(C2CCC(N3CCC(N4CCN(c5ccccc5)CC4)CC3)CC2)cc1 (stereo not drawn) [TCMDC-124572] | 20.28%
CNC(=O)c1cnc(Nc2ccc(N3CCN(C)CC3)cc2)nc1Nc1cccc(OC)c1 [TCMDC-141383] | 85.81%
Cc1cc(N[C@@H](Cc2ccccc2)C(=O)NCc2cccs2)nc(NCCc2cccnc2)n1 [TCMDC-134819] | 56.43%
O=C(NCC1CCN(C/C=C/c2ccccc2)CC1)Nc1ccc(Oc2ccccc2)cc1 [TCMDC-139153] | 95.36%
Cc1cccc(CN2CCCN(Cc3ccc(C(=O)Nc4ccc(Cl)cc4)cc3)CC2)c1 [TCMDC-136407] | 32.89%
COc1ccc2nc(C)cc(Nc3ccc(Oc4ccc(Br)c5ccccc45)c(Cl)c3)c2c1 [TCMDC-124238] | 12.09%

Structure (SMILES) | % Inhibition
Nc1ncc(-c2ccc3nccc(-c4ccncc4)c3c2)cc1S(=O)(=O)N1CCCCC1 [TCMDC-134265] | 97.23%
CC1(C)N=C(N)N=C(N)N1O [TCMDC-131576] | -2.875%
O=C(Nc1cccc(CN2CCCN(Cc3ccc(O)cc3)CC2)c1)c1cccc(F)c1 [TCMDC-141816] | -13.75%
CN(CCCNC(=S)NC12CC3CC(CC(C3)C1)C2)CCCNc1ccnc2cc(Cl)ccc12 [TCMDC-137885] | 114.9%
CCOC(=O)c1c[nH]c2c(ccc3ccccc32)c1=O [TCMDC-123857] | 33.13%
COc1ccc(C(C(=O)NC2CCN(C[C@H](O)c3ccnc4ccc(OC)cc34)CC2)N2CCN(c3ccc(F)cc3)CC2)cc1 (stereo partly drawn) [TCMDC-140993] | -29%
Cn1cncc1CCCN(Cc1ccc(-c2ccc(C(F)(F)F)cc2)cc1)C(=O)Cn1c(CCc2cccc(F)c2F)cc(=O)c2cccnc21 [TCMDC-141502] | -3.632%
COc1cc2ncnc(Nc3ccc(OCc4ccccc4Br)c(Cl)c3)c2cc1OC [TCMDC-131913] | 20.89%
COc1ccccc1C(=O)C1CCCN(C(=O)c2ccccc2C(F)(F)F)C1 (stereo not drawn) [TCMDC-124693] | -57%
CCNC(=O)N[C@@H]1CN[C@@H](C#Cc2cc3c(Nc4ccc(OCc5cccc(F)c5)c(Cl)c4)ncnc3s2)C1 [TCMDC-135409] | -11.09%
Cc1[nH]c(C)c(-c2ccc(CCc3cccc(C(F)(F)F)c3)nc2)c(=O)c1Cl [TCMDC-136014] | 76.88%
O=C(Nc1cccc(-c2cccc(-c3nc4ccc(C(F)(F)F)cc4[nH]3)c2)c1)c1ccoc1 [TCMDC-136844] | 9.594%
O=[N+]([O-])c1cccc(CNC2CCN(Cc3ccc(C(F)(F)F)cc3)CC2)c1 [TCMDC-141204] | -3.032%
CCOC(=O)NC1=NC(C)(C)N(OCCCOc2cc(Cl)c(Cl)cc2Cl)C(NC(=O)OCC)=N1 [TCMDC-131743] | 1.787%
CC[C@H](C)CNC(=O)c1cncc(-c2cccc(CN(C)C3CCN(C)CC3)c2)c1 [TCMDC-134225] | 17.67%
Cc1[nH]c2cc(Cl)ccc2c1C1=CCN(CCCCC2(C)C(=O)Nc3c(F)cccc32)CC1 (stereo not drawn) [TCMDC-140946] | -93.15%
CNCCNCc1ccc(-c2cccc(-c3nc4ccc(F)cc4[nH]3)c2)cc1 [TCMDC-132836] | 79.45%
Nc1nc(N)c2cc(N(Cc3ccccc3)Cc3ccccc3)ccc2n1 [TCMDC-137850] | -9.254%
CC(C)N1CCN(c2ccc(OCCCN3CCN(c4cccc(Cl)c4Cl)CC3)c(C(F)(F)F)c2)CC1 [TCMDC-136647] | -2.358%
CCN(CC)CCNC(=O)c1ccc(NC(=O)c2cc3c(C)nn(-c4ccc(Cl)cc4)c3s2)cc1 [TCMDC-124020] | 26.74%
COc1ccc(Cl)cc1N1CCN(CCCNC(=O)c2ccc(-c3nc4ccncc4[nH]3)c(Br)c2)CC1 [TCMDC-140145] | -23.34%
O=C(NCCN1CCCC1)N1CCCN(c2ncnc3cc(-c4ccc(F)cc4)sc23)CC1 [TCMDC-134393] | 93.57%

Structure (SMILES) | % Inhibition
COc1ccc2nccc([C@@H](O)CN3CCC(NC(=O)C(c4cc5ccccc5o4)N4CCN(C(c5ccccc5)c5ccccc5)CC4)CC3)c2c1 (stereo partly drawn) [TCMDC-140990] | 16.51%
O=C(Nc1cccc(CN2CCN(Cc3cccc(O)c3)CC2)c1)c1ccc(Cl)c(Cl)c1 [TCMDC-134618] | 76.18%
Cc1nn(-c2ccnc3cc(Cl)ccc23)c(C)c1C(=O)NCc1cc(Cl)cc(Cl)c1 [TCMDC-134231] | -2.069%
Cc1cccc2nc(-c3ccc(-c4cccc(CNC(C)C)c4)s3)[nH]c12.O=C(O)C(F)(F)F [TCMDC-132743] | 8.329%
CSc1ccc2ccccc2c1CCNCCCCNCCc1c(SC)ccc2ccccc12 [TCMDC-137763] | 109.4%
O=C(/C=C/c1ccc(Cl)c(Cl)c1)NC1CCC(N2CCC(c3c[nH]c4ccccc34)CC2)CC1 (stereo not drawn) [TCMDC-139778] | -27.83%
CC(CN(C)C)C(=O)Nc1ccc(-c2csc(-c3nc4ccccc4[nH]3)c2)cc1 (stereo not drawn) [TCMDC-132390] | 44.44%
CCOc1cc(Cc2cnc(N)nc2N)ccc1OC [TCMDC-137931] | 24.72%
CCCCCCCCN1CCCN(C(=O)c2cccc(NC(=O)Nc3ccc4ccccc4c3)c2)CC1 [TCMDC-141690] | -11.26%
O=C(NCC1CC1)C1CCN(C(c2ccccc2)c2nc3ccccc3s2)CC1 (stereo not drawn) [TCMDC-135523] | -36.83%
CC1(C)C(N(O)C(=O)Nc2ccc(Cl)c(Cl)c2)N(c2ccc(Cl)c(Cl)c2)C(=O)N1CCc1ccccc1 (stereo not drawn) [TCMDC-125555] | -2.423%
CCOC(=O)C(C(=O)OCC)c1nc(C)ns1 [TCMDC-131370] | 6.156%
Cc1cccc2[nH]c(-c3cccc(-c4cccc(CN5CCC(CO)CC5)c4)c3)nc12 [TCMDC-133131] | -22.3%
Cc1cc(N)c2cc(NC(=O)CCC(=O)Nc3ccc4nc(C)cc(N)c4c3)ccc2n1 [TCMDC-139503] | 21.97%
CN1CCN(c2ccnc3ccc(NC(=O)Nc4ccc(-c5ccncc5)c5ccccc45)cc23)CC1 [TCMDC-139251] | -4.793%
Cc1ccc2c(OCCN3CCC(Cc4ccc5c(c4)NC(=O)CO5)CC3)cc(F)cc2n1 [TCMDC-141356] | 22.38%
COc1ccc(CNCc2ccsc2)cc1-c1ccc(S(=O)(=O)NCCN2CCCC2)c(C)c1 [TCMDC-132225] | 105.9%
Cn1nc(-c2ccccc2F)c2cc(C(=O)Nc3cccnc3)sc21 [TCMDC-123581] | -8.367%
CN1CCC(COc2ccc(CN3CCC(NC(=O)c4cccc(Cl)c4)CC3)cc2)CC1 [TCMDC-132796] | 95.19%
O=c1c2c([nH]c3cc(Cl)ccc13)CCCC2 [TCMDC-123504] | 42.94%
Cc1cc(N)c2cc(NC(=O)c3ccc4ccccc4c3)ccc2n1 [TCMDC-139362] | 110.4%
Cc1cc(NCCc2ccccc2)nc(/N=C(\N)Nc2ccccc2Cl)n1 [TCMDC-138370] | 92.38%
